Results as given in PubChem BioAssay.
Unmarked numbers belong to inactive results. Activity calls are given as the source filed them.

assay: PSAC antagonists in infected red cells, primary screen, cell-based, P. falciparum Indochina, OD700, 1 h (AID 1154); conditions: P. falciparum Indochina infected RBC osmotic lysis, higher = more signal, called active from +8 up or from −8 down

Structure (SMILES) | z-score
C=CCC(OC(C)=O)[C@@H]1[C@@H](N(Cc2cc3ccccc3o2)C(=O)c2ccc(-c3ccccc3)cc2)c2cc(OCCCO)ccc2N1C(=O)Cc1ccc(OC)cc1 (stereo not given in full) | 0.702
COCC(=C=CC[C@@H](O)c1ccc(OCCO)cc1)CCO | 6.19
CC(C)(C)OC(=O)CC[C@]12N=C(c3ccc(OCCCO)cc3)O[C@H]1c1ccccc1N(Cc1ccccc1)C2=O | 27 (active)
O=C1OCCC/C=C\[C@H]2OC34C=CCN(c5ccc6ccccc6c5)C(=O)[C@H]3N(CCCO)C(=O)[C@@H]4C12 (stereo not given in full) | 3.21
C=C/C=C/[C@@H]1C(=C)CN([C@@H](Cc2ccccc2)C(=O)OC)[C@H]1[C@@H](O)Cc1ccccc1 | 0.743
O=C1NC(=O)C2C1C=CC(C(O)c1ccccn1)N2Nc1ccc(Cl)cc1Cl (stereo not given) | 0.625
CC(C)C[C@@H]1NC(=O)CNC(=O)[C@@]23C(=O)N[C@@H](Cc4ccccc4)C2[C@H](C)[C@@]2(C)O[C@H]2C3/C=C/C/C=C\CNC1=O (stereo not given in full) | 0.349
CCOC(=O)C1=C[C@@H](c2ccccc2)N(S(=O)(=O)c2ccc(C)cc2)[C@H]1c1ccccc1 | 13.8 (active)
[N-]=[N+]=NCc1ccccc1C[C@]1(C(=O)N2CCOCC2)COC(c2ccc(OCCCO)cc2)=N1 | 26.6 (active)
COCCOC(=O)N1C(=O)[C@@]2(c3cc(C#Cc4ccc(OC)cc4)ccc31)[C@H](C(=O)NC[C@H](O)c1ccccc1)[C@H]1C(=O)O[C@H](c3ccccc3)[C@H](c3ccccc3)N1[C@@H]2c1ccc(OCCO)cc1 | 5.02
